In all, about 1,300 compounds went through this assay and about 270 (21%) were called active. The rule behind the calls is not given here. Only a sample is shown. Measured potencies and affinities stand elsewhere.

The nature of this test: SK-MEL-5 parental cell viability loss, dose response, orthogonal assay for MITF inhibitor project, CellTiter-Glo, cherry-picked, set 3 (AID 493240). To be noted: SK-MEL-5 viability, ATP luminescence (CellTiter-Glo), 24 h; series mostly up to 35 µM.
Consider `CCCOC(=O)c1ccc(NC(=O)C2CCCO2)cc1` (configuration not stated), for which the outcome was inactive.

`CCOc1ccc(NC(=O)Nc2cccc(C(=O)O)c2)cc1`: the result was inactive.

Regarding `O=C(Nc1nnc(Cc2ccccc2)s1)c1ccccc1`, the outcome was inactive.

With `Cc1ccc(O)c(NC(=O)c2ccc3c(c2)C(=O)N(CC(C)C)C3=O)c1`, the outcome was inactive.

With `CCN(CC)C(=O)CCCOc1ccc(Cl)cc1Cl`, the result was inactive.

Take `O=C(O)c1cccc(N/N=C/c2cccs2)c1`: the result was inactive.

Regarding `N#Cc1cc2c(nc1SC1CC(=O)N(c3ccccc3)C1=O)CCC2` (configuration not stated), the outcome was inactive.

On to `Cc1ccc2nc3cc([N+](=O)[O-])cc([N+](=O)[O-])c3cc2c1`, for which the result was inactive.

With `CCOC(=O)c1nnn(-c2ccc([N+](=O)[O-])cc2[N+](=O)[O-])c1C`, the result was inactive.

On to `COc1ccc(Nc2oc(-c3ccc(OC)cc3)nc2C#N)cc1`, for which the outcome was inactive.

Regarding `Cc1cccc(-c2nc(C#N)c(NCc3ccco3)o2)c1`, the outcome was inactive.

As for `COC(=O)c1c(C)[nH]c(/C=N/Nc2ccccc2)c1C`, the outcome was inactive.

Consider `OCCNc1c2ccccc2nc2c(F)c(F)c(F)c(F)c12`, for which the outcome was inactive.

For `FC(F)(F)Oc1ccc(-c2cn3cccnc3n2)cc1`, the result was inactive.

`COc1ccc(NC(=O)Nc2ccc(F)c(F)c2)c(OC)c1`: the outcome was inactive.

For `Cc1ccc(-c2c[n+](Cc3cccc(Cl)c3)c3n2CCC3)cc1`, the outcome was inactive.

For the compound `Cc1ccc(-c2c[n+](Cc3ccc(Cl)cc3)c3n2CCC3)cc1`, the result was inactive.

For `CC1CC(C)C[N+](=C2C=C(N3CCCC3)CC(C)(C)C2)C1` (configuration not stated), the outcome was inactive.

Consider `COc1ccc(-c2noc(-c3cccs3)n2)cc1OC`, for which the result was inactive.

For `O=C(Nc1cccnc1Cl)c1cc(-c2ccco2)on1`, the outcome was inactive.

Regarding `CCN(CC)S(=O)(=O)c1ccc(N2CCCC2)c(NC(=O)c2ccc([N+](=O)[O-])o2)c1`, the outcome was inactive.

Consider `CSc1nc(N)n2nc(-c3ccccc3)cc2n1`, for which the result was inactive.

On to `COc1ccc(C(NC(C)=O)c2ccc3cccnc3c2O)c(OC)c1` (configuration not stated), for which the result was inactive.

As for `COc1ccc(-c2csc(N(C)C(=O)c3ccco3)n2)cc1`, the outcome was inactive.

`C(=N\Nc1cc(N2CCCCC2)ncn1)/c1ccco1`: the result was inactive.

With `CC(=O)c1sc(N/N=C\c2ccc(N(C)C)cc2)nc1C`, the result was inactive.

Take `Cc1csc(N/N=C/c2ccc([N+](=O)[O-])cc2)n1`: the result was inactive.

As to `CCOc1ccc(C(=O)N2CCc3ccccc32)cc1`, the result was inactive.

Regarding `CC(=O)Oc1ccc(C)cc1-n1nc2ccccc2n1`, the outcome was inactive.

Consider `CC(=O)Cn1ncc(Br)c(Br)c1=O`, for which the result was inactive.

Take `O=C(CCCN1C(=O)S/C(=C\c2ccccc2)C1=O)NNC(=O)c1ccccc1O`: the outcome was inactive.

For the compound `O=C(CCCCl)NC(=S)Nc1ccc(N2CCOCC2)cc1`, the outcome was inactive.

In the case of `N/C(=N\OC(=O)Cc1cccs1)c1ccccc1`, the result was inactive.

As for `Cc1cc(C(=O)CSc2nnc3ccccn23)c(C)n1-c1ccccc1`, the outcome was inactive.

As to `O=C(Nc1cnc2ccccn2c1=O)c1ccc(F)cc1`, the result was inactive.

Regarding `CC1(C(=O)N/N=C/c2ccc([N+](=O)[O-])o2)CC1(Br)Br` (configuration not stated), the outcome was inactive.

In the case of `O=C(Cc1ccc2c(c1)OCO2)NN=Cc1ccc([N+](=O)[O-])o1`, the result was inactive.

`Cc1ccc(NCC(=O)N/N=C\c2ccc([N+](=O)[O-])o2)cc1`: the result was inactive.

Consider `Cc1ccc(NC(=O)CCC(=O)N/N=C/c2ccc([N+](=O)[O-])o2)cc1C`, for which the outcome was inactive.

Turning to `CCCCn1c(=O)[nH]c(=O)c2c1nc(Cn1ncc(Cl)c(Cl)c1=O)n2CCC`, the result was inactive.

On to `O=c1c(Cl)c(Cl)cnn1-c1ccccc1`, for which the result was inactive.

`CC(=O)OCCCNc1cc(Sc2ccc(Cl)cc2)c2nonc2c1[N+](=O)[O-]`: the result was inactive.

`Cc1ccccc1OCc1nc2c3cnn(C)c3ncn2n1`: the outcome was inactive.

As for `c1cnc(SCCOc2ccc3c(c2)CCC3)nc1`, the outcome was inactive.

As for `Cc1ccc(NC(=O)c2cnc3ccccc3n2)cc1C`, the result was inactive.

On to `CCn1nccc1C(=O)Nc1ccc(C)c(C)c1`, for which the result was inactive.

In the case of `ClC1(Cl)CC1CSc1nnc(-c2ccncc2)o1` (configuration not stated), the outcome was inactive.

Turning to `O=C(Nc1ccc2nc3n(c(=O)c2c1)CCCCC3)c1cc([N+](=O)[O-])ccc1F`, the result was inactive.

Consider `CC1CCN(CC2C(=O)O[C@@H]3C[C@@]4(C)CCC[C@H](C)C4=C[C@H]23)CC(C)(C)C1` (some centres not stated), for which the outcome was inactive.

On to `COc1cc(C(=O)N/N=C(\c2ccccc2)c2ccccn2)cc(OC)c1OC`, for which the outcome was inactive.

For `O=C(NCc1ccc2c(c1)OCO2)c1cc(=O)[nH]c2ccccc12`, the outcome was inactive.

Consider `COc1ccc(N(Cc2cc(=O)[nH]c3ccccc23)C(=O)CCl)cc1`, for which the result was inactive.

In the case of `CCC(=O)OCCNc1cc(Sc2nccn2C)c2nonc2c1[N+](=O)[O-]`, the outcome was inactive.

For `O=C1c2ccccc2C(=O)N1CCSc1ccccc1`, the outcome was inactive.

Turning to `CN(c1ccc2nc3ccccc3c(=O)n2n1)C1CCCCC1`, the outcome was inactive.

Turning to `O=C(CCl)Nc1cn(-c2ccccc2)nc1-c1ccccc1`, the outcome was inactive.

As for `Cc1ccc(NC(=O)c2cc(-c3cccs3)on2)cc1`, the result was inactive.

Take `Cc1ccc2oc(C(Cl)(Cl)Cl)cc(=O)c2c1`: the result was inactive.

Take `O=C(CCl)N1c2ccccc2CCc2ccccc21`: the outcome was inactive.

As to `Cc1ccc(NC(=O)/C=C/c2ccc([N+](=O)[O-])s2)c(C)c1`, the outcome was inactive.

On to `CCCOc1ccc(C(=O)C(CN2CCCC2)c2ccccc2)cc1` (configuration not stated), for which the outcome was inactive.

As to `CCSC1(SCC)N=C(N)C2(C#N)C(c3ccc(F)cc3)C12C#N` (configuration not stated), the outcome was inactive.

As to `O=C(CCCc1ccccc1)Nc1cccc(C(=O)O)c1`, the outcome was inactive.

As for `O=C(CSCc1c(F)cccc1F)Nc1ccccc1`, the outcome was inactive.

`CSc1nc(N)n2nc(-c3ccc(Cl)cc3)cc2n1`: the result was inactive.

For `N#C/C(=C\C=C\c1ccccc1[N+](=O)[O-])C(=O)NC1CCCCC1`, the result was inactive.

Turning to `CN(C)c1nc(-c2ccccn2)nnc1-c1ccccc1`, the result was inactive.

In the case of `CCOc1cc(/C=C\[N+](=O)[O-])ccc1OCC(=O)N1CCOCC1`, the outcome was inactive.

As for `CS(=O)(=O)c1ccc2nc(NC(=O)c3ccccc3Br)sc2c1`, the outcome was inactive.

With `COc1ccc(-n2ncc3c(N4CCCCC4)ncnc32)cc1`, the outcome was inactive.

For `CN(C)c1cc[n+](CC(=O)c2ccc(-c3ccccc3)cc2)cc1`, the result was inactive.

Consider `COc1cccc(NC(=O)c2cnn(-c3ccccc3)c2C)c1`, for which the result was inactive.

In the case of `CN1CCN(CCCOc2ccc(-c3ccccc3)cc2)CC1`, the outcome was inactive.

As to `O=C(CCl)N1N=C(c2ccco2)CC1c1cccs1` (configuration not stated), the outcome was inactive.

As to `CC(C)(C)OC(=O)N1CCN(C(=O)c2nc[nH]c2C(=O)N2CCN(c3ccccc3)CC2)CC1`, the result was inactive.

Turning to `COCC(C)Nc1ncnc2c1cnn2-c1ccc(Cl)cc1` (configuration not stated), the outcome was inactive.

In the case of `CC1CCCC(C)N1CCCNC(=O)c1cc2c(s1)-c1ccccc1OC2` (configuration not stated), the outcome was inactive.

Consider `C=CCn1c(C)cc(C(=O)CN2C(=O)c3ccccc3S2(=O)=O)c1C`, for which the result was inactive.

Take `N#C/C(=C\c1c[nH]c2ccccc12)C(=O)NC1CC1`: the outcome was inactive.

In the case of `COc1cccc(N2CCN(C(=O)c3ccc(CS(=O)c4ccccc4Cl)o3)CC2)c1` (configuration not stated), the outcome was inactive.

For `C=C1C(=O)C2=CC1CCC(=O)C1(C)CCC(OC(C)=O)C(C)(C)C1CC2O` (configuration not stated), the result was inactive.

For `O=C(CCCc1ccccc1)N1CCN(C2CCCCC2)CC1`, the outcome was inactive.

Turning to `NC(=O)c1ccccc1NC(=O)/C=C/c1cccc(Cl)c1`, the result was inactive.

On to `CC(C)C(=O)Nc1ccc2nn(-c3ccc(F)cc3)nc2c1`, for which the result was inactive.

On to `Cc1cc(/C(N)=N/OC(=O)c2ccc(Cl)cc2)no1`, for which the result was inactive.

For `COc1ccccc1OCCN1CSC(=S)N(C)C1`, the result was inactive.

Take `CC(=O)CSc1ccc(-c2nc3cc(C)c(C)cc3[nH]2)cn1`: the outcome was inactive.

As to `Cc1[nH]n(-c2ccccc2)c(=O)c1N=Nc1cccc(C(=O)O)c1`, the result was inactive.

With `CCOc1ccc(/C=C2\SC(=S)N(CCC(=O)O)C2=O)cc1`, the result was inactive.

`CC(=O)c1cccc(NC(=O)/C=C/c2ccc([N+](=O)[O-])s2)c1`: the outcome was inactive.

As for `COc1ccccc1-c1nnc(-c2ccc(C)cc2)o1`, the outcome was inactive.

Take `COc1ccccc1-c1nc(-c2ccc(C)nc2OC)no1`: the result was inactive.

Take `O=C(O)c1ccc(N/N=C/c2ccc(OC(=O)c3cccc(Cl)c3)cc2)cc1`: the outcome was inactive.

As to `O=C(Nc1ccccc1N1CCOCC1)c1ccc([N+](=O)[O-])o1`, the outcome was inactive.

Consider `CCCC(=O)N1CCN(c2ccc(NC(=O)c3ccc([N+](=O)[O-])o3)cc2Cl)CC1`, for which the outcome was inactive.

In the case of `CC(C)C(=O)N1CCN(c2ccc(NC(=O)c3ccc([N+](=O)[O-])o3)cc2Cl)CC1`, the outcome was inactive.

Regarding `CN1CCN(c2ccc(NC(=O)c3ccc([N+](=O)[O-])o3)cc2Cl)CC1`, the outcome was inactive.

Regarding `CCC(=O)N1CCN(c2ccc(Cl)cc2NC(=O)c2ccc([N+](=O)[O-])o2)CC1`, the result was inactive.

For the compound `Cc1cccc(NC(=O)c2ccc([N+](=O)[O-])o2)c1C`, the outcome was inactive.

`CCn1c(=O)c([N+](=O)[O-])c(Cl)c2ccccc21`: the outcome was inactive.

Turning to `CC(=O)N/C(N)=N/c1nc(=O)c2ccccc2s1`, the outcome was inactive.

For the compound `COc1ccc(C(=O)/C=C(\C)Nc2ccc3c(c2)OCO3)cc1`, the outcome was inactive.

For `Clc1nccnc1N/N=C/c1ccc(Br)cc1`, the outcome was inactive.

As to `COc1cc(/C=C/C(=O)N2CCC=CC2=O)cc(OC)c1OC`, the outcome was inactive.

Regarding `CC(=O)Nc1cccc(-c2nnc(-c3ccccc3)o2)c1`, the result was inactive.

Regarding `Cc1ccc(C(=O)Nc2cnc3ccccc3c2)cc1`, the result was inactive.

On to `O=C(CCl)Nc1cccc(Oc2ccccc2)c1`, for which the outcome was inactive.

In the case of `CCOc1cc(NC(=O)CCl)c(OCC)cc1NC(=O)CCl`, the result was inactive.

As for `O=C(O)CSCC(=O)Nc1ccc(C2CCCCC2)cc1`, the outcome was inactive.

In the case of `Cc1c(C#N)c(NC(=O)CCl)n(Cc2ccccc2)c1C`, the outcome was inactive.

Take `O=[N+]([O-])c1cc(S(=O)(=O)N2CCCCCC2)ccc1F`: the outcome was inactive.

Regarding `O=C(N/N=C/c1cc(Cl)ccc1O)c1ccncc1`, the outcome was inactive.

As to `O=C(COC(=O)c1ccc[nH]c1=O)Nc1ccc(N2CCCCC2)cc1`, the outcome was inactive.

Regarding `CN=c1scc(-c2ccccc2F)n1/N=C/c1ccc[nH]1`, the result was inactive.

`Cc1ccc(COc2ccc(C)nc2[N+](=O)[O-])cc1`: the outcome was inactive.

On to `O=C(Cn1ncc(Cl)c(Cl)c1=O)Nc1ccc2c(c1)OCO2`, for which the result was inactive.

Consider `O=[N+]([O-])c1cccc(/C=N/Nc2ncc(Br)cn2)c1`, for which the outcome was inactive.

For the origin of these results see PubChem BioAssay AID493240 (Broad Institute, 2011).
